This passage reports composite z-score and z-score results from PubChem BioAssay.

Structures are written as SMILES. Active and inactive are the calls of the source.

Assay [1] in a line: binders of probe aFSTL3 on microarray, primary screen, stem cell growth factor project, biochemical, small-molecule microarray, fluorescence 635/667 (AID 1064).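 Further: measures binding of the biotinylated anti-FSTL3 antibody to printed compounds.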 To be noted: higher = more signal.
The nature of assay [2]: binders from COS7 lysate, DM2A8 probe, primary screen, torsin A project, cell lysate, small-molecule microarray, fluorescence 635/667 (AID 1065). The note with it: higher = more signal, COS7 lysate expressing mutant human TOR1A.
Assay [3] can be described thus: binders of probe aFGF2 on microarray, primary screen, stem cell growth factor project, biochemical, small-molecule microarray, fluorescence 635/667 (AID 1067).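 Further: measures binding of biotinylated aFGF2 protein to printed compounds on slides; z-score merges feature fluorescence and signal-to-noise across triplicate slides.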 The note with it: higher = more signal.
Assay [4] is described as follows: binders of probe aFGF10 on microarray, primary screen, stem cell growth factor project, biochemical, small-molecule microarray, fluorescence 635/667 (AID 1071).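 Further: score merges 667 nm spot intensity and signal to noise from triplicate slides.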 To be noted: higher = more signal.
The target in assay [5] is Neurogenic locus notch homolog protein 2 (Homo sapiens) (UniProt Q04721). In words: Notch2 binders on small-molecule microarrays, primary screen, biochemical, small-molecule microarray, 635 nm fluorescence, stem cell growth factors (AID 1073). To be noted: Notch2 binding, higher = more signal.
Assay [6] has as its target Pro-neuregulin-1, membrane-bound isoform (Homo sapiens) (UniProt Q02297). Description: NRG1 binders on small-molecule microarrays, primary screen, psychiatric disease protein project, biochemical, small-molecule microarray, fluorescence 635/667 (AID 1075).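 Further: score combines 667 nm spot fluorescence with signal to noise.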 The note with it: NRG1 binding, 635 nm fluorescence, higher = more signal.
The subject of assay [7] is Neuregulin-1 EGF-like domain. Description: binders of neuregulin-1 EGF-like domain, primary screen, biochemical, small-molecule microarray, 635 nm fluorescence (AID 1081).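 Further: binding of the protein to compounds printed on small-molecule microarray slides.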 The note with it: small-molecule microarray binding, higher = more signal.
Assay [8] is described as follows: FRG1 promoter luciferase signal modulators, primary screen, FRG1 inhibition for FSHD, cell-based, C2C12 myotubes, firefly/Renilla luciferase, luminescence (AID 1084). To be noted: higher = more signal, called active from +8 up or from −8 down.
Assay [9] can be described thus: binders of probe aFST on microarray, primary screen, stem cell growth factor project, biochemical, small-molecule microarray, fluorescence 635/667 (AID 1086).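 Further: score merges 667 nm fluorescence with signal-to-noise of each printed compound spot.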 To be noted: higher = more signal.
Assay [10] is described as follows: binders of probe aHhip on microarray, primary screen, stem cell growth factor project, biochemical, small-molecule microarray, fluorescence 635/667 (AID 1087).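 Further: score merges spot fluorescence at 667nm with spot signal to noise ratio.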 The note with it: higher = more signal.

Sequence of Pro-neuregulin-1, membrane-bound isoform (Homo sapiens) (Q02297 whole entry, looked up, the tested form may be a part, canonical isoform): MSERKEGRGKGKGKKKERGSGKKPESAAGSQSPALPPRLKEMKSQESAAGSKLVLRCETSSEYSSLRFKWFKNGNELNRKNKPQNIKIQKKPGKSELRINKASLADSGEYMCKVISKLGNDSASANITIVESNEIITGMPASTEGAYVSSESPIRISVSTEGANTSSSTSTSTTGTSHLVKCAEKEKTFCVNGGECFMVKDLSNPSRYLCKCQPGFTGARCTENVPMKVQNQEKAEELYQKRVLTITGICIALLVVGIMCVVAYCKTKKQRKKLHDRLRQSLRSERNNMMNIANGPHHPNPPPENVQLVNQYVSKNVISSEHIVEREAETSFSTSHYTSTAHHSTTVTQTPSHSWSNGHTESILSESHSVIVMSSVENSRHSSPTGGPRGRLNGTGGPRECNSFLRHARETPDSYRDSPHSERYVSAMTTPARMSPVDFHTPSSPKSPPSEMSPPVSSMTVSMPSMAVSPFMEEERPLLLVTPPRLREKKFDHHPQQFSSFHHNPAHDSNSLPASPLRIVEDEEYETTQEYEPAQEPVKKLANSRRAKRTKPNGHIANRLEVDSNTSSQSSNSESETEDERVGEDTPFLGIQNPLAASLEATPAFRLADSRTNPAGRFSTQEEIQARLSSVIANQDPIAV
Sequence of Neurogenic locus notch homolog protein 2 (Homo sapiens) (Q04721 whole entry, looked up, canonical isoform): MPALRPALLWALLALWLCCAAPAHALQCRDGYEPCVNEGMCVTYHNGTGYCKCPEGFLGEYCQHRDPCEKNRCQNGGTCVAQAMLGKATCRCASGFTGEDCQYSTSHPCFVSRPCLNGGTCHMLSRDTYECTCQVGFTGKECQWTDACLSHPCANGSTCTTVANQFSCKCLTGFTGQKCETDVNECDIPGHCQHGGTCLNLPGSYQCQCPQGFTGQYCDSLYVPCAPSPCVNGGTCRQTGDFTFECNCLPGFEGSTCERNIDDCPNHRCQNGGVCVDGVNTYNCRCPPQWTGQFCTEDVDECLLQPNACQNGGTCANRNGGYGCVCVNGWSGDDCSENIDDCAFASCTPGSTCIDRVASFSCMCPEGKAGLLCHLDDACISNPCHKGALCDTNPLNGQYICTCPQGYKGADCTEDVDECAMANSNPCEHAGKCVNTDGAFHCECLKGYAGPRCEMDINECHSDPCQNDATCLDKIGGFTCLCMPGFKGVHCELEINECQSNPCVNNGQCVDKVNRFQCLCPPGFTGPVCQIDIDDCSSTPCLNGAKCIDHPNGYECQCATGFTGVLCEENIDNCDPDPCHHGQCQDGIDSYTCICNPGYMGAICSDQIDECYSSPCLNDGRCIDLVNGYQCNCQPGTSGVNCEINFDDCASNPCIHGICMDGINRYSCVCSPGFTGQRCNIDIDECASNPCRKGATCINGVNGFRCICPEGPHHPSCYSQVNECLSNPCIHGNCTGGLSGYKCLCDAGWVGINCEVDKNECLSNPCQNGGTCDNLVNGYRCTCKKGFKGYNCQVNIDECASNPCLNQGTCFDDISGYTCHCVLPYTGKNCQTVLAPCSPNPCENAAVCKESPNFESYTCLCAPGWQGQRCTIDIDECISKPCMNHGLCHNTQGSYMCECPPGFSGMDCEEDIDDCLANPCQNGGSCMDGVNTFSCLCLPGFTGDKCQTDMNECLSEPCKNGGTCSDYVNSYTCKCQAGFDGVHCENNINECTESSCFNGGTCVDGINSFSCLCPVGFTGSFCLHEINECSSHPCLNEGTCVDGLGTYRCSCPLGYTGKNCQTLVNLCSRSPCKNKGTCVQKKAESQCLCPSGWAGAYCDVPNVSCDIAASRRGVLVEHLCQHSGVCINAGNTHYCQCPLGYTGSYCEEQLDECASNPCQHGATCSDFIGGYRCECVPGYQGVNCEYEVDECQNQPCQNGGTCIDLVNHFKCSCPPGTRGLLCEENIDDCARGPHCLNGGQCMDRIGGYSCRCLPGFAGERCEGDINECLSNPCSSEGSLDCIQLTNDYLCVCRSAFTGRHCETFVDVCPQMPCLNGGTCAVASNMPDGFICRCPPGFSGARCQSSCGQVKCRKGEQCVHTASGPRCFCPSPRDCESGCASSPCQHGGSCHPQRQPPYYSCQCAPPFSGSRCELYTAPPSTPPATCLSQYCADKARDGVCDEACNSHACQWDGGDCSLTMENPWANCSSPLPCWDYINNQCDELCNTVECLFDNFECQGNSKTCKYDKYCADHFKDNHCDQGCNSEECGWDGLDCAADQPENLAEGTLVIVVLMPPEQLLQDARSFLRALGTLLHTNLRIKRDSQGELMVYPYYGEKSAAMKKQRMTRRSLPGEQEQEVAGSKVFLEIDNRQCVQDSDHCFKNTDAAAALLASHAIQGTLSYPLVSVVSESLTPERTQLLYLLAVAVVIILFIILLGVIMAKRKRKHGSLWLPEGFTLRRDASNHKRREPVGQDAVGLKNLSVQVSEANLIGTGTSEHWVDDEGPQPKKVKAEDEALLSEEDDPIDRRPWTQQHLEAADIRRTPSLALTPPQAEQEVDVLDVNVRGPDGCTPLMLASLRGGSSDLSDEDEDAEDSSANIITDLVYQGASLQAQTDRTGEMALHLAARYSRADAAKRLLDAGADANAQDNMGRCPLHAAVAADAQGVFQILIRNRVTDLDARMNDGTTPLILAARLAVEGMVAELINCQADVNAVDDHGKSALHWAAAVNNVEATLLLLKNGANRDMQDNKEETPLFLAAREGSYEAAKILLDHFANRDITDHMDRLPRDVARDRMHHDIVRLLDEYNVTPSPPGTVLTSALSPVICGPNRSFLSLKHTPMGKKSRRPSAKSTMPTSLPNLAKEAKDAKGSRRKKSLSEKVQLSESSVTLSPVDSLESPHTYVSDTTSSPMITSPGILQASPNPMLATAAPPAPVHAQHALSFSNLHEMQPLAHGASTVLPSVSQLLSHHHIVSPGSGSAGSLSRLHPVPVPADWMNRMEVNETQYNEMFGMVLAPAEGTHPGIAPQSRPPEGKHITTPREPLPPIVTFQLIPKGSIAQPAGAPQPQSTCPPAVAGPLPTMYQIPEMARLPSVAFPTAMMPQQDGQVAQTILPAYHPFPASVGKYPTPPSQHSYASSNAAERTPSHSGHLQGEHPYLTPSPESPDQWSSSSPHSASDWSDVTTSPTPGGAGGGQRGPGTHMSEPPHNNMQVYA

Turning to `COc1ccc(CCNC(=O)[C@@]2(Cc3ccccc3I)c3ccccc3C(=O)N(Cc3ccccc3Cl)[C@H]2c2ccc(CO)cc2)cc1`, the composite z-score amounted to 0.696 in assay [1]; 0.348 in assay [2]; 0.189 in assay [3]; 0.0625 in assay [4]; 0.0077 in assay [5]; 1.8 in [6]. For the same compound, the composite z-score in [7] is 1.22; in [9] it was 0.262; in assay [10], 0.674. The z-score in assay [8] was -3.44 (inactive).
For `C=C(COC)/C(=C/C[C@@H](OC(C)=O)c1ccc(CO)o1)c1cc(C(=O)OC)ccc1OC`, the composite z-score in assay [1] is -0.22; in [2] it was 0.707; in assay [3], -0.111; in [4] it was 0.851; in [5] it was -0.378; in assay [6], 1.46. Besides, the composite z-score in [7] is 1.3; in assay [9], -0.179; in [10], -0.0994. In [8], the z-score was 0.435 (inactive).
Regarding `COCCOC(=O)N1C(=O)[C@@]2(c3cc(C#CCC(C(=O)OC)C(=O)OC)ccc31)[C@H](C(=O)NC[C@H](O)c1ccccc1)[C@H]1C(=O)O[C@H](c3ccccc3)[C@H](c3ccccc3)N1[C@@H]2c1ccc(OCCO)cc1`, the composite z-score was -0.341 in assay [1]; 0.0051 in [2]; -0.113 in assay [3]; 0.245 in [4]; 0.917 in assay [5]; 0.161 in [6]. In addition, the composite z-score in assay [7] is 1.23; in assay [9] it was 0.5; in [10], -0.0994. The z-score in assay [8] was 0.856 (inactive).
For the compound `COc1cc2c(cc1O)C(c1cccs1)N(Cc1sc3ccccc3c1Cl)CC2` (stereo not given), the composite z-score was -0.181 in assay [1]; 1.14 in assay [2]; 0.115 in assay [3]; 1.18 in assay [4]; 1.55 in assay [5]; 2.09 in assay [6]. Besides, the composite z-score in [7] amounted to 1.42; in [9], 1.11; in assay [10] it was 3.57. Further, the z-score in assay [8] was -0.19 (inactive).
Turning to `COc1ccc(NC(=O)O[C@H]2[C@@H]3OC(=O)[C@H](Cc4cccc(Br)c4)C/C=C/C[C@@H](Cc4cccc(Br)c4)C(=O)O[C@H]3[C@@H](OC)O[C@@H]2CO)cc1`, the composite z-score in assay [1] was 0.0355; in assay [2], 1.4; in assay [3], 0.0929; in assay [4], 0.579; in assay [5], 0.935; in assay [6], 0.558. Besides, the composite z-score in assay [7] worked out at 0.453; in [9] it was 0.421; in assay [10] it was 0.285. Besides, the z-score in [8] was 3.13 (inactive).
On to `CC(C)CNC(=O)[C@@]1(c2ccc([N+](=O)[O-])cc2)CC(=O)N(C2CCCCC2)[C@@H]1c1ccc(CO)cc1`, for which the composite z-score in assay [1] is 0.574; in [2] it was 0.219; in assay [3], 0.0353; in [4] it was -0.0872; in [5], 0.554; in assay [6], 0.452. The values for the composite z-score in assay [7], in assay [9] and in assay [10] were 1.26, 0.859 and -0.132, respectively. Besides, the z-score in [8] was -0.639 (inactive).
As to `CCOC(=O)C1=C[C@@H](C(C)(C)C)N(S(=O)(=O)c2ccc(C)cc2)[C@H]1c1ccc(C)cc1`, the composite z-score was -0.173 in [1]; 0.577 in assay [2]; 0.135 in [3]; 1.13 in [4]; 1.68 in assay [5]; 0.877 in assay [6]. Besides, the composite z-score in assay [7] was 0.894; in [9], 1.8; in assay [10] it was 0.245. For the same compound, the z-score in [8] is -2.53 (inactive).
For the compound `C=CCC(OC(C)=O)[C@@H]1[C@@H](N(Cc2ccc(-c3cccc(C(F)(F)F)c3)o2)C(=O)Cc2ccc(OC)cc2)c2cc(OCCCO)ccc2N1C(=O)Cc1ccc2ccccc2c1` (stereo not given in full), the composite z-score in assay [1] was -0.131; in [2], -0.919; in [3], -0.0715; in [4], -0.139; in [5] it was -0.696; in assay [6], 0.465. Further, the composite z-score in assay [7] was 0.113; in assay [9], 0.069; in [10] it was 0.0505. The z-score in assay [8] is -0.734 (inactive).
`COCCOC(=O)N1C(=O)[C@@]2(c3cc(C#CCC(C(=O)OC)C(=O)OC)ccc31)[C@H](C(=O)NC[C@H](O)c1ccccc1)[C@H]1C(=O)O[C@H](c3ccccc3)[C@H](c3ccccc3)N1[C@@H]2c1ccc(O)cc1`: the composite z-score in assay [1] was -0.0562; in [2] it was 0.498; in assay [3] it was -0.0647; in [4] it was 0.954; in assay [5] it was 0.269; in assay [6], 1.01. Also, the composite z-score in assay [7] came out at 1.28; in [9] it was 1.04; in assay [10] it was 0.213. The z-score in assay [8] is -0.81 (inactive).
As to `C=C(CCCC)/C(=C/C[C@H](OC(C)=O)c1ccc(OCCO)cc1)c1cc(C(=O)OC)ccc1OC`, the composite z-score in assay [1] is -0.321; in assay [2], -0.137; in assay [3] it was 0.0057; in assay [4], 0.674; in assay [5], -0.0254; in assay [6], 1.04. For the same compound, the composite z-score is 1 in [7], -0.28 in assay [9] and -0.179 in [10]. Besides, in assay [8], the z-score was 8.65 (active).
Turning to `COCCOC(=O)N1C(=O)[C@@]2(c3cc(C#CC4(O)CCCCCC4)ccc31)[C@H](C(=O)N1CCN(c3ncccn3)CC1)[C@H]1C(=O)O[C@H](c3ccccc3)[C@H](c3ccccc3)N1[C@@H]2c1ccccc1OCCO`, the composite z-score in assay [1] is -0.215; in assay [2], 0.825; in assay [3], -0.0195; in assay [4] it was 0.452; in [5], 1.08; in [6], 0.239. Further, the composite z-score turned out to be 1.05 in [7], 0.474 in assay [9] and 0.0515 in assay [10]. Moreover, in assay [8], the z-score is 0.041 (inactive).
Turning to `CC(C)[C@H]1NC(=O)[C@@]23C(=O)N[C@@H](Cc4ccccc4)C2[C@H](C)[C@@]2(C)O[C@H]2C3/C=C/CCC/C=C/CNC(=O)[C@H](Cc2ccccc2)NC1=O` (stereo not given in full), the composite z-score in [1] is -0.245; in assay [2], 0.719; in assay [3] it was -0.147; in assay [4] it was -0.0587; in assay [5], 0.046; in assay [6], 1.57. Also, the composite z-score in [7] is 1.22; in assay [9], -0.419; in assay [10], -0.319. For the same compound, in assay [8], the z-score was 0.966 (inactive).
As to `CCCCCN1CC=CC23O[C@@H]4/C=C\CCC(C)OC(=O)C4[C@H]2C(=O)N(CCCCCCO)[C@@H]3C1=O` (stereo not given in full), the composite z-score is -0.146 in [1]; -0.355 in assay [2]; -0.129 in assay [3]; -0.248 in assay [4]; -0.641 in assay [5]; 1.89 in assay [6]. The results for the composite z-score in [7], in [9] and in assay [10] were 1.4, -0.183 and -0.0994, respectively. Moreover, the z-score in assay [8] is -0.0224 (inactive).
Consider `[N-]=[N+]=NCc1ccccc1[C@H]1OC(c2ccc(OCCCO)cc2)=N[C@@]1(CCS(=O)(=O)c1ccccc1)C(=O)NCc1ccccc1`, for which the composite z-score in [1] was determined as 0.174; in assay [2], 0.447; in [3] it was 0.138; in [4] it was 0.914; in [5], 1.53; in assay [6] it was 1.33. Further, the composite z-score in assay [7] worked out at 1.24; in assay [9], 0.981; in assay [10], 1.05. Further, the z-score in assay [8] was -1.68 (inactive).
